Most compounds without a hit are left out; they make up all but 6.2% or so of the library.
ATXN viability = reduces viability in counter-screen for ATXN expression inhibitors; Potency, µM (highest dose often 56.7 µM), hits mostly cytotoxic; S2 cells (HEK-293 line with an ATXN2-luciferase reporter) viability, CellTiter-Fluor protease fluorescence, 24 h; hit rate 0.49% among 400,000; further: nearly all actives have a fitted effect of over 40% in size
HT1080NT lethal = kills 2HG-producing HT-1080-NT fibrosarcoma cells. HT-1080-NT fibrosarcoma viability, CellTiter-Glo ATP luminescence, 48 h. Potency, µM (highest dose often 46.1 µM), for inactives: at the top dose activity, negative = less viability, most hits filed as cytotoxic. hit rate 1.6% among 360,000;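 further: NT is the 2HG producing partner of a matched IDH1 knockdown line; 0% = DMSO-treated cells and -100% = media-only wells without cells; nearly all actives have a fitted effect of over 55% in size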
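Luminescent CellTiter-Glo readout after 48 hours of compound exposure at 37 degrees C defined viability of HT-1080-NT cells. Activity was normalized to DMSO wells and cell-free media wells; concentration-response curves were fitted and assigned curve classes.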
ATXN2 expr inh = ATXN2 expression inhibition. HEK-293 ATXN2-luciferase reporter, luminescence, 24 h. Potency, µM (series often up to 57 µM), for inactives: top-dose activity change, negative = inhibition, usual class: inhibitors. hit rate 0.72% among 360,000. AID 1745845; further: on the % scale 0 is the no-effect control and ±100 the full control effect; nearly all actives have a fitted effect of over 55% in size
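ATXN2-luciferase reporter cells (luciferase flanked by upstream and downstream ATXN2 gene portions) were treated 24 h at 37 °C with compounds at up to 57 uM. SteadyGlo luminescence gave expression; GF-AFC fluorescence gave viability.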
HT1080 IDH1KD tx = HT-1080 IDH1 knockdown cell toxicity (counter line) | HT-1080 IDH1 knockdown viability, ATP luminescence, 48 h | Potency, µM (doses to about 46.1 µM), for the others: at the highest dose activity, negative = toxicity, most hits filed as cytotoxic | hit rate 2% among 360,000 | AID 686971;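 further: 0% = DMSO wells and -100% = cell-free medium wells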
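In this qHTS, HT-1080 cells depleted of IDH1 are exposed for 48 h at 37 °C to compound titrations. Toxicity is scored from CellTiter-Glo luminescence, with DMSO as full viability and medium alone as none.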
KB-V1 MDR tox = KB-V1 MDR subline cytotoxicity | hit rate 3.4% among 400,000 | Potency, µM (doses to about 46.1 µM), most hits filed as cytotoxic | AID 1347076 | KB-V1 MDR cells viability, CellTiter-Glo, 72 h; further: on the % scale 0 is the no-effect control and ±100 the full control effect; nearly all actives have a fitted effect of over 60% in size
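KB-V1, DMEM (no phenol red) + 10% FBS; cpd pin-transferred, titration series; 72 h, 37 degrees C; CellTiter-Glo, luminescence. Data normalized, curve-fit.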
KB-3-1 tox = kills parental KB-3-1 adenocarcinoma cells; KB-3-1 viability, CellTiter-Glo ATP luminescence, 72 h; Potency, µM (series often up to 46.1 µM), hits mostly cytotoxic; hit rate 1.4% among 400,000; AID 1347075; further: on the % scale 0 is the no-effect control and ±100 the full control effect; nearly all actives have a fitted effect of over 60% in size
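Screening of KB-3-1 cells (DMEM, 10% FBS, phenol-red free) ran from lowest to highest compound concentration; after 72 h at 37 °C viability was read luminescently and curves fitted.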
* marks the source's active call; other numbers are inactive results; i = inactive; ? = inconclusive; / = no result shown; [ ] = another dose, or the depositor's remark. The call rests on the fitted dose curve; in most records, active means well fitted curve in the direction sought with a large enough effect; inconclusive means small, poorly fitted or top-dose-only effect, or another doubt; inactive means no such curve, though single readings can be large; an effect the other way counts as inactive or inconclusive. Potency means the concentration at half of the fitted maximal effect.

SMILES	ATXN viability	HT1080NT lethal	ATXN2 expr inh	HT1080 IDH1KD tx	KB-V1 MDR tox	KB-3-1 tox
Cc1ccc(OCC(=O)N/N=C\c2ccc(-c3cccc(C(=O)O)c3)o2)c(C)c1	i	3.7%	9.3%	1.1%	i	i
Cc1cc(C)n(-c2ccc(C(=O)NCC3Cc4cc(-c5cnccn5)ccc4O3)cc2)n1 (stereo not given)	i	/	/	/	/	/
Fc1ccccc1-c1nc(N2CCCCC2)c2ccccc2n1	i	10.5%	4.9%	-1.5%	13µM*	?
Cc1ccccc1-c1noc(-c2ccccc2OCC(=O)Nc2ccccc2[N+](=O)[O-])n1	i	/	-1.1%	/	i	i
Cc1ccc2nc(Cl)c3cc(C(=O)NCCCN4CCCC4)sc3c2c1	?	18.4µM*	-19.9%	?	i	?
COC(=O)c1ccc(CNC(=O)c2ccc(S(=O)(=O)N(C)c3ccccc3OC)cc2)cc1	i	-7.5%	-10.0%	-5.2%	i	i
CCOc1ccccc1NC(=O)c1cc(=O)c2ccccc2o1	i	-6.9%	/	0.6%	i	i
O=C(Nc1ccc(Br)cc1)C1CCN(S(=O)(=O)c2cccc3nsnc23)CC1	i	/	0.7%	/	i	i
O=C(/C=C/c1ccco1)Oc1cccc2cccnc12	?	?	-37.7%	20.6µM*	i	i
O=C1CN(C(=O)COc2ccc(Cl)c(Cl)c2)c2ccccc2N1	i	1.0%	-0.8%	-3.6%	i	i
Oc1ccccc1Nc1nc(NCc2ccccc2)c2ccccc2n1	i	?	?	?	20.6µM*	23.1µM*
COCP(=O)(c1ccccc1)c1ccccc1	i	-3.9%	1.0%	-8.3%[9.24 µM]	i	i
Cc1cc2c(cc1C)-n1nnnc1C(N1CCN(C(=O)OCc3ccccc3)CC1)C(=O)N2 (stereo not given)	/	?	/	?	18.4µM*	?
COc1ccc(C(=O)NCc2ccc3c(c2)OCO3)cc1S(=O)(=O)N(C)Cc1ccccc1	i	-8.7%	-3.8%	-10.0%	9.2µM*	i
COc1cccc(C2CNC3(CCCC(C)C3)c3[nH]c4ccccc4c32)c1OC (stereo not given)	11.2µM*	?	/	?	?	i
O=C(CSC1=Nc2ccccc2N=C(c2ccc(F)cc2)C1)NCc1ccccc1Cl	?	/	-38.2%	/	i	i
O=C1CCC[C@@H]2C[C@@]3(C[C@@H]4CCN1[C@H]24)Nc1cc([N+](=O)[O-])ccc1NC3=NCc1ccccc1	/	/	/	/	i	i
C#C[C@]1(O)CC[C@H]2[C@@H]3CCC4=CC(=O)CC[C@@H]4[C@H]3CC[C@@]21C	i	-0.1%	2.8%	-12.0%	2.31µM*	?
CC(Sc1nnnn1C1CC1)C(=O)N1c2ccccc2NC(=O)C1(C)C (stereo not given)	i	6.4%	-5.7%	-1.2%	20.6µM*	i
COc1ccccc1N(C)S(=O)(=O)c1ccc(C(=O)NCC(C)C)cc1	i	5.4%	-2.7%	4.0%	23.1µM*	i
O=[N+]([O-])c1ccc(-c2ccc(/C=N/Nc3nc(N4CCCC4)nc(N4CCCC4)n3)o2)cc1	i	2.1%	0.3%	7.3%	i	i
CC1CCN(S(=O)(=O)N2CCCC(C(=O)NCc3ccc(F)cc3)C2)CC1 (stereo not given)	i	-6.8%	-19.3%	-3.2%	i	i
COc1cc(CNc2nc(C)c([N+](=O)[O-])c(C)c2C#N)cc(OC)c1	i	-0.7%	-1.7%	-0.5%	7.31µM*	?
FC(F)(F)c1cc(CCN2CCNC[C@@H]2c2ccccc2)cc(C(F)(F)F)c1	35.5µM*	0.0%	?	-11.7%	i	i
CCn1c(-c2csc3ccccc23)n[nH]c1=S	i	-2.4%	0.3%	-1.2%	7.31µM*	18.4µM*
SMILES	ATXN viability	HT1080NT lethal	ATXN2 expr inh	HT1080 IDH1KD tx	KB-V1 MDR tox	KB-3-1 tox
C=CCN(c1ccccc1Cl)S(=O)(=O)c1cccc(C(=O)NCCc2ccc(OC)cc2)c1	i	-0.5%	-13.6%	-15.0%	2.31µM*	23.1µM*
Cc1cccc(-c2nn3c(=O)cc(CN4CCN(S(=O)(=O)c5ccc(Cl)cc5)CC4)nc3s2)c1	i	/	-1.2%	/	i	i
CN(C)c1ccc(CNC(=O)C2CCCN(S(=O)(=O)c3ccc4c(c3)oc(=O)n4C)C2)cc1 (stereo not given)	i	/	-0.9%	/	i	i
COc1ccccc1CNC(=O)C1CCCN(c2nn3cc(-c4ccc(F)cc4)nc3s2)C1 (stereo not given)	/	/	/	/	i	i
COc1cc(-c2cnc3c(NC=O)cc(-c4cccnc4)cn23)cc(OC)c1OC	i	?	-15.8%	?	13µM*	10.3µM*
COc1ccc(Cn2nnnc2C(c2cccs2)N2CCSCC2)cc1 (stereo not given)	i	6.4%	-13.3%	-2.0%	i	i
CC(=O)c1ccc(NC(=O)CN(C)S(=O)(=O)c2cnc[nH]2)cc1	i	/	11.9%	/	i	i
CC1CCc2nc(-c3cc4c(ccc5ccccc54)oc3=O)sc2C1 (stereo not given)	/	/	/	/	i	i
Cc1nn(Cc2ccccc2)c(C)c1NC(=O)c1cccs1	i	2.7%	-10.9%	?	i	i
CC1CCN(c2nn3c(=O)c(C(=O)NCc4ccc(Cl)cc4)cnc3s2)CC1	i	/	-0.2%	/	i	i
N#C/C(=C1/SC[C@@H](c2ccc(Cl)cc2Cl)S1)n1ccnc1	i	/	?	/	/	/
COc1ccc(-c2cc(NC=O)c3ncc(-c4cccc(C(F)(F)F)c4)n3c2)c(OC)c1	i	?	-32.9%	13µM*	?	?
COc1ccc(C)cc1NC(=O)C1CCN(S(=O)(=O)c2cc(Br)cc3c2N(C(C)=O)CC3)CC1	i	/	2.6%	/	i	i
CCC(C)NC(=O)c1ccc2nc(-c3ccco3)c(-c3ccco3)nc2c1 (stereo not given)	/	/	/	/	i	i
O=c1c2cccnc2n(Cc2ccc(Cl)cc2)c(=O)n1Cc1ccc(F)cc1	i	/	8.2%	/	?	i
Cc1cc(C(=O)CCl)c(C)n1-c1cccc(S(=O)(=O)N2CCOCC2)c1	/	23.1µM*	-18.4%[11.3 µM]	?	16.4µM*	i
CCOc1cc(C2c3c(oc4ccc(F)cc4c3=O)C(=O)N2Cc2ccco2)ccc1O (stereo not given)	i	/	5.2%	/	i	i
COC(=O)C(=Cc1ccccc1[N+](=O)[O-])C(=O)OC	15.8µM*	?	/	0.0%	i	i
CC1=CC(C)(C)N2C(=O)C(=O)c3cc(OC(=O)c4ccco4)cc1c32	?	2.31µM*	-32.8%[11.3 µM]	16.4µM*	?	?
COC(=O)c1ccc(NC(=O)CN(c2cccc(C(F)(F)F)c2)S(C)(=O)=O)cc1	?	/	-13.7%	/	i	i
Cc1ccc(C)c(N2CCN(C(=O)c3cc(C)nc4c3c(C)nn4-c3cccc(F)c3)CC2)c1	i	/	0.8%	/	i	i

Screening results from PubChem.
